Screening data from PubChem BioAssay.
Shown are actives, neighbours in structure and some others; about 9.2% of the full set was active somewhere.
HTT aggregate: reduces HttQ103-GFP aggregates in PC12 cells; Potency, µM (doses to about 46.1 µM), inactives show at the top dose activity change, negative = inhibition, hits mostly inhibitors; actives 1.1% (n = 220,000); AID 1688; PC12 HttQ103-GFP aggregates, Acumen cytometry, 40 h; active = well fitted curve in the direction sought with a large enough effect; inconclusive = small, poorly fitted or top-dose-only effect, or another doubt; inactive = no such curve, though single readings can be large; an effect the other way counts as inactive or inconclusive; note: % is set by controls: 0 for no effect and ±100 for the full control effect; nearly all actives have a fitted effect of over 60% in size
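Inducible Q103 Huntingtin exon 1–GFP PC12 line, 1500 cells/well in phenol red free DMEM with 5% equine and 5% calf serum. Tebufenozide 100 nM induced expression; compounds titrated; aggregates quantified by cytometry.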
ALDH1A1 block: inhibitors of human aldehyde dehydrogenase 1A1. P00352. Purified ALDH1A1, NADH fluorescence, propionaldehyde substrate. Potency, µM (titrated, usually from 75.3 µM), for the others: at the highest dose activity, negative = inhibition, hits mostly inhibitors. actives 7.3% (n = 220,000);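 note: plate controls were no enzyme wells and a reference inhibitor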
Target sequence (P00352 whole entry, looked up): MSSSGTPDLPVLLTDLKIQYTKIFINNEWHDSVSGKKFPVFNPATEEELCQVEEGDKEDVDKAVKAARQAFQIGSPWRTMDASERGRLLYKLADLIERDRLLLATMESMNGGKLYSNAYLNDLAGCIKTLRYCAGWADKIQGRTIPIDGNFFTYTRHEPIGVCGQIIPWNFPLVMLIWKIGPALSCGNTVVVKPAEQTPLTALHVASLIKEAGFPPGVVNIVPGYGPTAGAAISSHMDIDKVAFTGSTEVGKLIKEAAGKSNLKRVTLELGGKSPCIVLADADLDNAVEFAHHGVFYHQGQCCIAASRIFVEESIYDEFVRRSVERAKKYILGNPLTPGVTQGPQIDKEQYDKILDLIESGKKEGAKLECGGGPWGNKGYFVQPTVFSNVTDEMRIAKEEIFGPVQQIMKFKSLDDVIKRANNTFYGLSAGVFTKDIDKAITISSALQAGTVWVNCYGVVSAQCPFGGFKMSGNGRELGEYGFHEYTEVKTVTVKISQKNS
LMNA splice mod: changes lamin A minigene splicing in HeLa cells | HeLa LMNA splicing GFP/RFP minigene ratio, 48 h | Potency, µM (doses to about 46.1 µM), for the others: top-dose ratio change, negative = inhibition, actives largely listed as inhibitors | actives 0.01% (n = 200,000); active = well fitted inhibition curve with a large enough effect in the signal ratio, with a control signal flat, not every such curve was filed as active; inconclusive = small, poorly fitted or top-dose-only effect, or effect the other way, or a change in a side signal; the % refers to the signal ratio; note: % is set by controls: 0 for no effect and ±100 for the full control effect
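S3 HeLa cells stably expressing lamin A-EGFP splicing minigene plus DsRed2, 600 cells/well, 48 h compound exposure at 37C. Laser-scanning cytometry; analysed as GFP (500-530 nm)/RFP (575-640 nm) total intensity ratio; 0.5% DMSO vehicle.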
HTT cytoprotect: Huntington cell model cytoprotection by ATP luminescence; PC12 HTT-Q103 induced, cytoprotection, ATP luminescence, 40 h; Potency, µM (series often up to 56.4 µM), without a hit: cytoprotection (ATP increase), usual class: activators; actives 0.14% (n = 230,000); active = well fitted curve in the direction sought with a large enough effect; inconclusive = small, poorly fitted or top-dose-only effect, or another doubt; inactive = no such curve, though single readings can be large; an effect the other way counts as inactive or inconclusive; note: % of control where 0% means no effect; nearly all actives have a fitted effect of over 45% in size
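Cells were plated at 1500 per well in phenol red-free DMEM with 5% equine and 5% calf serum. Tebufenozide (100 nM final) and compounds were added, then ATPlite reagent, and luminescence was read.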
KDM4E inh: blocks human JMJD2E demethylase activity; JMJD2E catalytic domain, FDH-coupled NADH fluorescence (FDH is formaldehyde dehydrogenase); actives 1.6% (n = 230,000); B2RXH2; AID 2147; Potency, µM (top dose mostly 57.1 µM), for inactives: at the top dose activity change, negative = inhibition, actives largely listed as inhibitors;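 note: 0% = wells with enzyme and -100% = buffer wells without enzyme; nearly all actives have a fitted effect of over 50% in size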
HPGD block: HPGD (human) dehydrogenase inhibition; P15428; purified HPGD, NADH fluorescence kinetic, PGE2 substrate; Potency, µM, for inactives: top-dose activity change, negative = inhibition, actives largely listed as inhibitors; actives 4.3% (n = 150,000); AID 894; note: % is set by controls: 0 for no effect and ±100 for the full control effect
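20 nM HPGD preincubated 15 min at room temperature with compound in 50 mM Tris-HCl pH 8, 0.01% Tween 20. Started with 1 mM NAD+ and 30 uM prostaglandin E2; NADH fluorescence (360/450 nm) read 5 times over 30-s intervals, last minus first.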
Starred values were filed as active, the others as inactive; ? = inconclusive; nt = not tested or not shown; [ ] = dose if it differs, or a comment. Unless noted, calls come from the whole dose curve; as a rule, active = well fitted inhibition curve with a large enough effect (not every such curve was filed as active); inconclusive = small, poorly fitted or top-dose-only effect, or another doubt; inactive = no such curve, though single readings can be large or run the other way. Potency is the fitted concentration of half-maximal effect.

SMILES	HTT aggregate	ALDH1A1 block	LMNA splice mod	HTT cytoprotect	KDM4E inh	HPGD block
Cc1ccc(NNC(=O)c2ccno2)cc1C	-1%[9.22 µM]	nt	nt	16%[10 µM]	7%	nt
COc1ccc(-c2cc(C(=O)Nc3sc4c(c3C#N)CCCC4)c3ccccc3n2)cc1	-12%	?	?	-3%[10 µM]	?	?
CC1Cc2cc(/C(O)=C3/C(=O)C(=O)N(CCN4CCOCC4)C3c3cccc(Cl)c3)ccc2O1 (configuration not stated)	30%	11µM*	0%	-18%[0.074 µM]	-1%	28µM*
O=C(CCSc1ccc(Cl)cc1)NC1CCCCC1	27%	11%	25%	8%	3%	4.5µM*
Cc1ccc(-c2csc3ncnc(-n4nc(C)cc4N)c23)cc1	-20%	2µM*	?	-25%	-1%	-13%
CC(=O)N(Cc1cc2ccc(C)c(C)c2n2nnnc12)C1CCCC1	-6%	?	?	-1%	0%	-11%
Cc1cc2cc(CNS(=O)(=O)c3ccc4ccccc4c3)ccc2n1C	-2%	14µM*	-15%	9%[10 µM]	-28%	-16%
O=C(c1cnccn1)N1CCC2(CCCN(C(c3ccccc3)c3ccccc3)C2)CC1	nt	?	nt	-108%	nt	-18%
O=C(NCCNc1ccc([N+](=O)[O-])cc1C(F)(F)F)c1cccc(F)c1	?	?	-10%	7%[10 µM]	4%	-7%
CC(C)CC(=O)NNC(=S)Nc1ccc(S(N)(=O)=O)cc1	-13%[9.22 µM]	11µM*	nt	-55%	-4%	nt
O=C(CSc1nc2c(sc3ccccc32)c(=O)n1CCc1ccccc1)NCc1ccco1	17%[9.22 µM]	1%	9%	-5%	7%	-20%
COC(=O)[C@@]1(Cc2ccc(F)cc2)[C@H]2c3cc(C(=O)N4CCCC4)n(Cc4ccc(C)o4)c3C[C@H]2CN1C(=O)c1ccccc1	nt	-2%	nt	20%	?	22µM*
COc1ccc(C(C)=O)cc1COc1ccc([N+](=O)[O-])c(C)c1	-12%	?	nt	nt	2%	nt
CN(CCN(C)C(C)(C)C)C(=O)C(c1ccccc1)c1ccccc1	27%[9.22 µM]	nt	nt	15%[10 µM]	?	nt
O=C(/C=C/c1cccc(Cl)c1)NCCc1ccccc1	-15%	?	5%	-15%[10 µM]	-2%	8.9µM*
O=c1cnc2cnc(OCc3ccccc3)nc2n1CCc1ccccc1	nt	?	nt	10%	nt	-13%
CC(C)[C@H](NC(=O)CNC(=O)OC(C)(C)C)C(=O)N[C@H](C=O)C(C)C	nt	-4%	nt	27%	nt	nt
O=C(Oc1ccccc1)N1CCC2(CCCN(c3ncccn3)C2)CC1	nt	-4%	nt	-11%	nt	?
CC1(C)Cc2c(sc3nnn(Cc4ccccc4)c(=O)c23)CO1	-1%	?	?	-38%[10 µM]	9%	32µM*
CCC(C)NC(C(=O)Nc1ccc(Cl)c([N+](=O)[O-])c1)c1ccccc1 (configuration not stated)	7%	?	-6%	13%[1.9 µM]	-23%	1%
Cc1ccc(C(=O)CN2C(=O)C(=O)N(Cc3ccccc3)C2=O)cc1	2%[9.22 µM]	-6%	nt	10%[10 µM]	5%	nt
O=C(NCCO)c1ccc(Cl)cc1	nt	-3%[13.5 µM]	nt	-6%[10 µM]	nt	-3%
Cc1cc(C(=O)COc2ccc([N+](=O)[O-])cc2)c(C)n1C1CC1	-7%[9.22 µM]	11µM*	0%[46 µM]	13%[10 µM]	-19%	nt
CCCCCc1n[nH]c2c1CCCC2	10%[9.22 µM]	nt	nt	12%[10 µM]	-12%	nt
Cc1cccc(CNc2cc(-c3ccoc3)ncn2)c1	nt	?	?	13%	?	20µM*
Cc1ccc(S(=O)(=O)/N=C(/Nc2ccc3[nH]c(=O)[nH]c3c2)c2ccc(F)cc2)cc1	5%	8.9µM*	?	30%[10 µM]	6%	nt
COc1cccc(-n2c([S-])c(C(=O)Nc3ccc(S(=O)(=O)N4CCOCC4)cc3)[n+]3cc(C(N)=O)ccc23)c1	-8%[9.22 µM]	?	-20%[46 µM]	-29%[10 µM]	14µM*	nt
